# Laboratory results: PubChem BioAssay (NCATS)
# Several values for one entry are separate records, joined by “and”; a condition that tells them apart may be missing. Equal entries are not always repeated. Inconclusive results are not listed. Activity calls are given as the source filed them. Calls come from the whole dose curve.
# Assay: qHTS Assay for Lipid Storage Modulators (AID 1519); for activity change, negative = inhibition: % is set by controls: 0 for no effect and ±100 for the full control effect
# Settings: Drosophila S3 cells, BODIPY lipid droplet/cell ratio, laser cytometry, cells loaded with oleic acid
# Description: NIH Molecular Libraries Probe Production Centers Network [MLPCN]
# NIH Chemical Genomics Center [NCGC]
# Assay Submitter (PI): Beller, Mathias; Max-Planck-Institut fur Biophysikalische Chemie
# NCGC Assay Overview: Storing lipids as a reservoir for energy or the anabolism of elementary metabolites is a common feature of probably all cells and is conserved from bacteria to humans. The universal cellular lipid storage organelle is the so-called lipid storage droplet (LD). Although ubiquitous, LDs share a simple structure composed of a hydrophobic core that harbors the storage lipids, which is shielded by a droplet-specific phospholipid monolayer to which proteins are attached. The current model of LD biogenesis involves an incorporation of the lipid core into the membrane leaflets of the endoplasmic reticulum (ER) followed by a subsequent budding-like maturation of a LD, which ultimately pinches off. Once released, LD volume can increase by localized lipogenesis or fusion of existing droplets. Storage lipids are re-mobilized enzymatically by lipase activity. Lipase regulation in the adipocyte is heavily studied and involves multiple components including catecholamine signaling, the LD-associated proteins Perilipin and comparative gene identification-58 (CGI-58) and at least two lipases named hormone sensitive lipase (HSL) and adipocyte triglyceride lipase (ATGL). LD regulation outside of the adipocyte is poorly understood and only few components are known. However, there is an urgent need to learn more about ectopic fat depots as mislocalized storage of lipids, for example in the liver or muscle, is an eminent health problem associated with insulin resistance or the metabolic syndrome. We developed a laser-scanning cytometer assay to enable 1,536-well screening and combined the results of the small molecules screen with an RNAi database based on lipid storage.
# NCGC Assay Protocol Summary:
# We dispensed 4 uL of cells at 1.25 x 10^6 cells/mL into LoBase Aurora COC 1,536-well plates (black walled, clear bottom) with a bottle-valve solenoid-based dispenser (Aurora) to obtain 5,000 cells/well. Triacsin C (Sigma-Aldrich T-4540), an inhibitor of long-chain fatty acyl CoA synthetase that blocks synthesis of triglycerides, was used as a positive control for lipid under-storage. A total of 23 nL of compound solution of different concentrations were transferred to the assay plates using a Kalypsys pin tool equipped with a 1,536-pin array containing 10-nL slotted pins (FP1S10, 0.457-mm diameter, 50.8 mm long; V&P Scientific). One microliter of oleic acid (400 uM) was added, and the plate was lidded with stainless steel rubber gasket lined lids containing pinholes. […] Fluorescence was detected by excitation of the fluorophores with a 488-nm laser on an Acumen Explorer (TTP Lab Tech). The total intensity in channel 1 (500-530 nm) reflected lipid droplet accumulation. […] The ratio of the total intensity in PMT channel 1 over total intensity of channel 3 was also calculated. Percent activity was computed relative to an internal control (100% inhibited lipid droplet deposition due to the presence of 20 uM Triacsin C), which was added to 32 wells/plate.
# [1] = measured here: cell count channel max response
# [2] = measured here: lipid channel max response
SMILES,"activity change, negative = inhibition (at 25.7 µM (top of the series))",max response [1],max response [2],"activity change, negative = inhibition (at 57.5 µM (top of the series))"
c1ccc2[nH]c(-c3cscn3)nc2c1,0.183% (inactive),-11.6%,-10.4%,–
Cc1ccc(C)c(OCCCC(C)(C)C(=O)O)c1,0.467% (inactive),10.3%,8.2%,–
Cc1nc2n(c(=O)c1CCN1CCC(c3noc4cc(F)ccc34)CC1)CCCC2,-3.92% (inactive),-8.38% and -35%,-11.2% and -35%,0.755% (inactive)
NS(=O)(=O)c1cc(C(=O)O)c(NCc2ccco2)cc1Cl,1.95% (inactive),-6.97%,-4.2%,–
CCc1nc(N)nc(N)c1-c1ccc(Cl)cc1,-2.49% (inactive),-6.7% and 7.93%,-10.2% and 22.1%,9.2% (inactive)
Cc1cc(=O)oc2cc(O)ccc12,0.949% (inactive),-7.84%,-11.2%,–
CCC1=C(C)CN(C(=O)NCCc2ccc(S(=O)(=O)NC(=O)NC3CCC(C)CC3)cc2)C1=O (stereo unspecified),-0.769% (inactive),-5.01%,-5.89%,–
O=C1c2c(O)cc(O)cc2OC(c2ccc(O)c(O)c2)C1O (stereo unspecified),–,37.7%,36.5%,0.956% (inactive)
Cc1ncc([N+](=O)[O-])n1CC(C)O (stereo unspecified),–,10.3%,12.9%,2.12% (inactive)
O=c1c(O)c(-c2ccc(O)cc2O)oc2cc(O)cc(O)c12,–,2.76%,19%,13.5% (inactive)
CCCOc1ccc2nc(NC(=O)OC)[nH]c2c1,–,3.19%,11.6%,5.26% (inactive)
NCCCCNCCCN,–,7.14%,8.54%,0.755% (inactive)
Cc1cc2c(s1)Nc1ccccc1N=C2N1CCN(C)CC1,–,-2.56%,9.09%,13.5% (inactive)
